Assay results published in PubChem BioAssay.
Activity calls are given as the source filed them. Unless noted, no rule for the calls is given here.

What was measured:
[1] = anti-His antibody binders, primary screen, artefact control for SMM control protein annotation, biochemical, small-molecule microarray, 635 nm fluorescence (AID 1128); details: anti-His Alexa647 antibody binding, higher = more signal;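 also: score merges feature fluorescence with signal-to-noise for each printed compound spot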
[2] = test system: Human papillomavirus type 1a E7 protein (residues 1-88); test: HPV1a E7 small-molecule binders, primary screen, biochemical, small-molecule microarray, residues 1-88, 635 nm (AID 1129); details: small-molecule microarray binding, fluorescence 635 nm; higher = more signal
[3] = target: Focal adhesion kinase 1 (Homo sapiens) (UniProt Q05397); test: small-molecule microarray binders of FAK, primary screen, biochemical, 635/667 nm fluorescence, BSA, DTT (AID 1130); details: PTK2 binding, 635 nm fluorescence, higher = more signal;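 also: composite of spot emission at 667 nm and signal to noise over triplicate slides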
[4] = test system: Fibrinogen (Alexa647-labelled); test: fibrinogen binders on compound microarrays, profiling panel, artefact control for SMM control-protein annotation, biochemical, small-molecule microarray, 635/667 nm fluorescence (AID 1131); details: fibrinogen-A647 binding fluorescence, higher = more signal;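 also: z-score merges 667 nm fluorescence with per-spot signal-to-noise over triplicate slides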
[5] = target: Follistatin (Homo sapiens) (UniProt P19883); test: follistatin binders on small-molecule microarrays, primary screen, biochemical, small-molecule microarray, 635/667 nm fluorescence (AID 1132); details: FST binding, 635 nm fluorescence, higher = more signal
[6] = target: Fibroblast growth factor 2 (Homo sapiens) (UniProt P09038); test: FGF2 binders on small-molecule microarrays, primary screen, biochemical, small-molecule microarray, 635/667 nm fluorescence (AID 1133); details: small-molecule microarray binding, FGF2, fluorescence 635/667; higher = more signal
[7] = mitochondrial membrane potential change in A549 cells, profiling panel, cell-based, JC-1 fluorescence, basal, 24 h, 100 nL (AID 1138); details: higher = more signal;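 also: A549 lung adenocarcinoma cells under basal conditions with no added stimulus; test concentration not given here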
[8] = test system: Lefty1; test: Lefty1 binders on small-molecule microarrays, primary screen, biochemical, small-molecule microarray, 635/667 nm fluorescence (AID 1139); details: small-molecule microarray binding, fluorescence 635/667; higher = more signal
[9] = test system: wheat germ agglutinin (Triticum aestivum), Alexa647-labelled; test: wheat germ agglutinin binders on compound microarrays, profiling panel, artefact control for SMM control-protein annotation, biochemical, small-molecule microarray, 635/667 nm fluorescence (AID 1140); details: WGA-A647 binding, 635 nm fluorescence, higher = more signal;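 also: score merges 667 nm feature emission with signal to noise over triplicate slides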
[10] = target: Luciferin 4-monooxygenase (Photinus pyralis) (UniProt P08659); test: firefly luciferase enzyme inhibitors, primary screen, biochemical, luminescence, purified enzyme, 2006 set (AID 1141); details: SteadyGlo luminescence, 30 min, higher = more signal, called active from +8 up or from −8 down;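 also: cell-free assay with purified firefly luciferase at 100 ng per well in PBS; test concentration not given here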
[11] = test system: Wnt5a (protein binding on small-molecule microarray); test: Wnt5a binders on small-molecule microarray, primary screen, biophysical, 635/667 nm fluorescence (AID 1142); details: 635 nm fluorescence, higher = more signal;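 also: fluorescence read at 667 nm with signal to noise per printed feature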
[12] = cell viability in Huh7 cells, primary screen, cytotoxicity control for HCV replication inhibitor project, CellTiter-Glo luminescence, basal, 48 h (AID 1143); details: Huh7 HCV replicon, higher = more signal, called active from +8 up or from −8 down;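 also: Huh7 hepatoma cells carrying a hepatitis C replication reporter with no stimulus; test concentration not given here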
[13] = P. aeruginosa biofilm formation inhibitors, primary screen, PAO1 strain, BacTiter-Glo luminescence, LB-PBS (AID 1144); details: 12 h, higher = more signal
[14] = CREB reporter modulators without forskolin, primary screen, cell-based, PC12, CRE-LacZ reporter, unstimulated (AID 1145); details: no forskolin, luminescence, 4.5 h, higher = more signal, called active from +8 up or from −8 down
[15] = CREB reporter modulators under forskolin, primary screen, cell-based, PC12, CRE-LacZ reporter, forskolin-stimulated (AID 1146); details: luminescence, 4.5 h, higher = more signal, called active from +8 up or from −8 down;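 also: PC12 cells with 6xCRE LacZ reporter stimulated by forskolin 10 µM; beta-galactosidase reporter signal reflecting CREB driven transcription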
[16] = target: Streptavidin (Streptomyces avidinii) (UniProt P22629); test: streptavidin binders on small-molecule microarray, primary screen, artefact control for SMM compound annotation, biophysical, 635/667 nm fluorescence (AID 1147); details: streptavidin binding, higher = more signal;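 also: signal reflects streptavidin binding to arrayed compounds as a control protein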
[17] = small-molecule binders of probe aInhba, primary screen, biochemical, small-molecule microarray, 635/667 nm fluorescence (AID 1148); details: higher = more signal;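 also: score merges 667nm spot fluorescence with signal-to-noise for antibody binding to printed compounds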
[18] = target: Torsin-1A (Homo sapiens) (UniProt O14656); test: torsin A binders from cell lysate, primary screen, small-molecule microarray, wild-type, 635/667 nm (AID 1149); details: COS7 hTOR1A-WT lysate, 635 nm fluorescence, higher = more signal
[19] = target: Torsin-1A (Homo sapiens) (UniProt O14656); test: small-molecule binders of mutant TOR1A in lysate, primary screen, cell lysate, small-molecule microarray, COS7 lysate, 635/667 nm fluorescence (AID 1150); details: COS7 hTOR1A mutant lysate, 635 nm fluorescence, higher = more signal;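 also: score pools 667 nm emission and signal to noise measuring lysate protein binding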
[20] = test system: Sonic hedgehog protein (Shh); test: small-molecule binders of Shh protein, primary screen, biochemical, small-molecule microarray, 635/667 nm fluorescence (AID 1151); details: small-molecule microarray binding, 635 nm fluorescence; higher = more signal;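 also: Shh protein binding to compounds spotted on small-molecule microarray slides; score combines spot fluorescence intensity with signal-to-noise across triplicate slides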

Chain of Streptavidin (Streptomyces avidinii) (P22629 whole entry, looked up): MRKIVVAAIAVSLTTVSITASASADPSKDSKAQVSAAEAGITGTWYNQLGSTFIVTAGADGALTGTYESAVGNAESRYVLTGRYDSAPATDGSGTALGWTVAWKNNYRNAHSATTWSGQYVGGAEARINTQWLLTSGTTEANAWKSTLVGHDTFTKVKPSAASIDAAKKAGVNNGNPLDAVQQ
Chain of Luciferin 4-monooxygenase (Photinus pyralis) (P08659 whole entry, looked up): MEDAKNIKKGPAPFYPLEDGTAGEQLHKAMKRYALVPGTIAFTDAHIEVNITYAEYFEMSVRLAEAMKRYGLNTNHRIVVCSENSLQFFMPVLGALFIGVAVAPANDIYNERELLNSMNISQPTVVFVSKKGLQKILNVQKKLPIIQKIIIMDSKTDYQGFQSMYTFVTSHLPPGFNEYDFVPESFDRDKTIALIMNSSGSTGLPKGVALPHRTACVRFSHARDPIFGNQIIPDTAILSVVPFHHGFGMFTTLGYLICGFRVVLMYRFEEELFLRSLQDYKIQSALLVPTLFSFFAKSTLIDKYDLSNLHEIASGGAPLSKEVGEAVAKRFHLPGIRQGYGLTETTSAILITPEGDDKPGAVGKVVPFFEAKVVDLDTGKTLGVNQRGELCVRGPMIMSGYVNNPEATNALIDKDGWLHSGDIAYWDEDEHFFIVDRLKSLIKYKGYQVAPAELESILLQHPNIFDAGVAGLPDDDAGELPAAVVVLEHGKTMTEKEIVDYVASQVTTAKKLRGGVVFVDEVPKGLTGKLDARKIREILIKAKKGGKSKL
Chain of Torsin-1A (Homo sapiens) (O14656 whole entry, looked up): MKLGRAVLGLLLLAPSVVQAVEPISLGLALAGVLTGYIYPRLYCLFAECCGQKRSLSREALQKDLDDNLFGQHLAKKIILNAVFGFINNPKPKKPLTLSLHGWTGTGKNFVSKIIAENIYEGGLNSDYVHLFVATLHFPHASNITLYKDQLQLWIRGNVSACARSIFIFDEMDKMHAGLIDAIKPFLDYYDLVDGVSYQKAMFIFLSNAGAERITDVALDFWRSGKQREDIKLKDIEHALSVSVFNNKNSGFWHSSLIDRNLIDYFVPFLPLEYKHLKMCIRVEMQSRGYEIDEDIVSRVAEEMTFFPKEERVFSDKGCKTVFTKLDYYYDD
Chain of Focal adhesion kinase 1 (Homo sapiens) (Q05397 whole entry, looked up): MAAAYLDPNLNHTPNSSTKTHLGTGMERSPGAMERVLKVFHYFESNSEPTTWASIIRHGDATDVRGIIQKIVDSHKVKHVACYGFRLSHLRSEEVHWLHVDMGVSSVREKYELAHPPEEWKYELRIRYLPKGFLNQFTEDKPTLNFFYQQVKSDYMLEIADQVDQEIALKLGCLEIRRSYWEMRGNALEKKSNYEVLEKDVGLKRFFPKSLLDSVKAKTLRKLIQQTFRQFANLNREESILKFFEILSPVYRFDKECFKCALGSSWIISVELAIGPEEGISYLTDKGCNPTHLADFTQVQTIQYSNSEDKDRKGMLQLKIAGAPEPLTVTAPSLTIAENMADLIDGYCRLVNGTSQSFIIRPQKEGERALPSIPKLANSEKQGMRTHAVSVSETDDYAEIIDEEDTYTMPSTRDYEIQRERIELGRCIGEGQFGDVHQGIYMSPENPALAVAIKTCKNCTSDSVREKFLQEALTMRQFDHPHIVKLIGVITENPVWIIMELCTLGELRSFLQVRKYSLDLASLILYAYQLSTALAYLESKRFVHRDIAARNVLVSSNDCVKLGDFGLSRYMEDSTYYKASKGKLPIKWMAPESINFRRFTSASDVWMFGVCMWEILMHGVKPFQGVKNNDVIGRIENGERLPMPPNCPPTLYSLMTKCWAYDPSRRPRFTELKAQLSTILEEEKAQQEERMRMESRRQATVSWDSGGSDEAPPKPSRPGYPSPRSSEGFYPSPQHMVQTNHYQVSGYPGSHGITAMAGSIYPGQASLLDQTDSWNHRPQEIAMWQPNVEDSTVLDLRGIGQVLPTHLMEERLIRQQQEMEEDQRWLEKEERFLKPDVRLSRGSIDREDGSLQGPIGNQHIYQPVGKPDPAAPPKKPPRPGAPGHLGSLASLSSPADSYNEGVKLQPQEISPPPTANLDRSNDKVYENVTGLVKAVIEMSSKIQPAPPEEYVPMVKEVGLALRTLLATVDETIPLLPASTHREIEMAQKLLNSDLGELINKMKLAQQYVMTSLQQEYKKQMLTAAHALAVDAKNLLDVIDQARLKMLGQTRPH
Chain of Fibroblast growth factor 2 (Homo sapiens) (P09038 whole entry, looked up): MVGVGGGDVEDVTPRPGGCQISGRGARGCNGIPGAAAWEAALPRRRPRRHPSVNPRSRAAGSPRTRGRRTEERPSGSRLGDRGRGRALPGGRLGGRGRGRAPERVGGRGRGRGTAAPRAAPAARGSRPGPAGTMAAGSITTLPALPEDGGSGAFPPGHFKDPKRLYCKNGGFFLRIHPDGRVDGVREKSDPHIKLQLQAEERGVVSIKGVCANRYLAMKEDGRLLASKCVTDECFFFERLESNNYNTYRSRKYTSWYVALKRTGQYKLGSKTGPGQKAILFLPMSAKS
Chain of Follistatin (Homo sapiens) (P19883 whole entry, looked up): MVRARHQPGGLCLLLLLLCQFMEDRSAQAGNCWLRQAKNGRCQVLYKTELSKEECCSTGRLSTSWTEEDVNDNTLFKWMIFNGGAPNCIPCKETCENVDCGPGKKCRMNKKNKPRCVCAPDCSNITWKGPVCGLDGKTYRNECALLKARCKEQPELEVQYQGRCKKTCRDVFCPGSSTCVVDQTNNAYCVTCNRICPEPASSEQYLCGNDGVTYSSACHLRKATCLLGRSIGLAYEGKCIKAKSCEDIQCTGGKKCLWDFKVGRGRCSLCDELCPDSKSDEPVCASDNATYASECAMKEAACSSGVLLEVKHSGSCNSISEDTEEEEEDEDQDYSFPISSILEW

| SMILES | composite z-score [1] | composite z-score [2] | composite z-score [3] | composite z-score [4] | composite z-score [5] | composite z-score [6] | z-score [7] | composite z-score [8] | composite z-score [9] | z-score [10] | composite z-score [11] | z-score [12] | z-score [13] | z-score [14] | z-score [15] | composite z-score [16] | composite z-score [17] | composite z-score [18] | composite z-score [19] | composite z-score [20] |
| --- | --- | --- | --- | --- | --- | --- | --- | --- | --- | --- | --- | --- | --- | --- | --- | --- | --- | --- | --- | --- |
| COc1ccc(C#Cc2ccc3c(c2)[C@]2(C(=O)N3)[C@H](C(=O)N3CCN(c4ncccn4)CC3)[C@H]3C(=O)O[C@H](c4ccccc4)[C@H](c4ccccc4)N3[C@@H]2c2ccc(O)cc2)cc1 | 0.658 | 1.2 | 0.392 | 0.972 | 1.2 | 0.485 | -0.799 | 0.884 | 0.4 | -0.374 (inactive) | 0.205 | -0.629 (inactive) | -0.747 (inactive) | 0.775 (inactive) | -0.612 (inactive) | 1.04 | 0.13 | -0.0852 | 0.231 | 0.88 |
| COc1ccc(CCNC(=O)[C@@]2(C)c3ccccc3C(=O)N(Cc3ccccc3)[C@H]2c2ccc(CO)cc2)cc1 | 1.01 | 1.29 | 0.652 | 1 | 1.45 | 1.42 | -1.72 | 1.57 | 0.62 | 1.11 (inactive) | 0.968 | -5.28 (inactive) | -2.01 (inactive) | 0.208 (inactive) | 0.303 (inactive) | 1.3 | 0.122 | 2.07 | 1.67 | 2.16 |
| Cc1ccc(S[C@]2(C(=O)NCC(C)C)CC(=O)N(Cc3ccccc3)[C@@H]2c2ccc(CO)cc2)cc1 | -0.549 | -0.467 | -0.0956 | -1.2 | -0.795 | -0.42 | -0.254 | -1.4 | -0.282 | -0.766 (inactive) | -0.405 | -1.13 (inactive) | 0.459 (inactive) | -0.179 (inactive) | 0.98 (inactive) | -0.987 | -0.152 | -0.258 | -0.293 | -1.45 |
| Cc1ccc(S[C@]2(C(=O)NCCCN(C)C)CC(=O)N(Cc3ccccc3)[C@@H]2c2ccc(CO)cc2)cc1 | -0.786 | -0.335 | -0.371 | -0.865 | 0.0417 | -0.734 | 0.803 | -1.53 | -0.0701 | -1.1 (inactive) | -0.2 | -0.533 (inactive) | 0.294 (inactive) | -0.232 (inactive) | 0.529 (inactive) | -0.689 | -0.0494 | -0.883 | -0.623 | -1.02 |
| COC(=O)C(CC#Cc1ccc2c(c1)[C@]1(C(=O)N2)[C@H](C(=O)N2CCCCCCC2)[C@H]2C(=O)O[C@H](c3ccccc3)[C@H](c3ccccc3)N2[C@@H]1c1ccccc1OCCO)C(=O)OC | 3 | 1.35 | 4.24 | 0.654 | 1.56 | 0.197 | -1.08 | 1.89 | 1.73 | -0.525 (inactive) | 2.44 | -3.54 (inactive) | -0.429 (inactive) | -0.141 (inactive) | -0.81 (inactive) | 4.06 | 2.24 | 3.84 | 3.73 | 2.04 |
| C=CC[C@]1(C(=O)NCCN2CCOCC2)N=C(c2ccc(OCCCO)cc2)O[C@H]1c1ccccc1N=[N+]=[N-] | 1.5 | 1.16 | 0.0147 | 0.772 | 1.32 | 0.931 | 0.98 | -0.367 | 0.455 | -8.62 (active) | 0.038 | -1.76 (inactive) | 0.672 (inactive) | 2.66 (inactive) | -1.37 (inactive) | 1.23 | 0.126 | 0.17 | -0.0097 | 0.255 |
| O=C1c2ccccc2[C@@]2(Cc3ccccc3N(Cc3ccccc3)C2=O)[C@H](c2ccc(CO)cc2)N1Cc1ccccc1C(F)(F)F | 1.88 | -0.911 | -0.676 | -2.02 | -0.368 | -0.721 | 1.78 | -1.04 | -0.749 | -0.666 (inactive) | -0.373 | 0.174 (inactive) | 1.18 (inactive) | -0.116 (inactive) | 0.172 (inactive) | -0.896 | -0.128 | -0.916 | -0.0921 | -1.45 |
| CCN(CC)c1ccc(N2CC=CC34O[C@@H]5C=CCCOC(=O)C5[C@H]3C(=O)N(CCCO)[C@@H]4C2=O)cc1 (stereo not given in full) | -1.26 | -1.14 | 0.585 | -1.33 | -0.0464 | -0.175 | 0.185 | 0.108 | -1.19 | -0.546 (inactive) | -0.0601 | -2.8 (inactive) | -0.657 (inactive) | 0.0605 (inactive) | -1.14 (inactive) | -0.619 | 0.0051 | -0.143 | -0.419 | 0.327 |
| C=C(COC)/C(=C/C[C@H](OC(C)=O)c1ccccc1OCCO)c1cnc2ccccc2c1 | 1.91 | 0.977 | 0.528 | 0.325 | 1.29 | 0.394 | 0.0177 | 0.814 | 0.666 | 0.0631 (inactive) | 0.704 | -0.0339 (inactive) | -0.543 (inactive) | 0.131 (inactive) | 0.128 (inactive) | 0.351 | 0.0183 | 0.0548 | 0.794 | 1.65 |
| O=C1O[C@@H](c2ccccc2)[C@@H](c2ccccc2)N2[C@@H](c3ccc(O)cc3)[C@]3(C(=O)Nc4ccccc43)[C@@H](C(=O)N3CCCCCCC3)[C@H]12 | 2.96 | 1.23 | 1.22 | 0.827 | 1.43 | 1.64 | 0.48 | 1.6 | 1.46 | 1.04 (inactive) | 1.36 | -2.61 (inactive) | -0.279 (inactive) | 0.0384 (inactive) | 0.276 (inactive) | 2.93 | 1.98 | 1.91 | 1.8 | 2.02 |
